# Compound activity from PubChem.
# aSyn UTR inh: 5' untranslated region of α-synuclein, MLPCN primary screen | AID 1813 | actives 0.82% (n = 300,000) | alpha-synuclein 5'UTR reporter, inhibitor activity | inhibition, % (tested at 7.5 µM); in the data active = inhibition above about 60%;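 also: H4 neuroglioblastoma cells stably carrying SNCA 5'UTR luciferase fusion; 0% = DMSO wells and 100% = positive control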
# Mdm2-MdmX inh: human Mdm2/MdmX binding inhibition; SaOS-2 split-luciferase Mdm2/MdmX complementation, luminescence; O15151+Q00987; inhibition, % at 8 µM; actives 3% (n = 330,000);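 active = inhibition of at least 50% at 8 µM in the primary screen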
# Target sequence (O15151 whole entry, looked up): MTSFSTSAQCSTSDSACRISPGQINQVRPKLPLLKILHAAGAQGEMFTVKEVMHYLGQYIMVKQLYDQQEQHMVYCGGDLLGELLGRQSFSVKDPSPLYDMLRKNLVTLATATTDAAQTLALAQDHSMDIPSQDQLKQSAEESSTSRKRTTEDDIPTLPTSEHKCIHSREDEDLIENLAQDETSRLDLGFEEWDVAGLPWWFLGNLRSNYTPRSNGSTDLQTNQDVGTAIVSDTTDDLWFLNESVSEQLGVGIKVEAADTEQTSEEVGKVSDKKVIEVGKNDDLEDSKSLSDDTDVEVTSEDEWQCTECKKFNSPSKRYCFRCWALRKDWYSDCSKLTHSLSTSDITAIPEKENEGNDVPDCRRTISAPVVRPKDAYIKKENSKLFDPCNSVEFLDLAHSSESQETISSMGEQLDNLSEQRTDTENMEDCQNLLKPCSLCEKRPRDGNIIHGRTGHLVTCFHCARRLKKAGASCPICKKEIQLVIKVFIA
# Target sequence (Q00987 whole entry, looked up): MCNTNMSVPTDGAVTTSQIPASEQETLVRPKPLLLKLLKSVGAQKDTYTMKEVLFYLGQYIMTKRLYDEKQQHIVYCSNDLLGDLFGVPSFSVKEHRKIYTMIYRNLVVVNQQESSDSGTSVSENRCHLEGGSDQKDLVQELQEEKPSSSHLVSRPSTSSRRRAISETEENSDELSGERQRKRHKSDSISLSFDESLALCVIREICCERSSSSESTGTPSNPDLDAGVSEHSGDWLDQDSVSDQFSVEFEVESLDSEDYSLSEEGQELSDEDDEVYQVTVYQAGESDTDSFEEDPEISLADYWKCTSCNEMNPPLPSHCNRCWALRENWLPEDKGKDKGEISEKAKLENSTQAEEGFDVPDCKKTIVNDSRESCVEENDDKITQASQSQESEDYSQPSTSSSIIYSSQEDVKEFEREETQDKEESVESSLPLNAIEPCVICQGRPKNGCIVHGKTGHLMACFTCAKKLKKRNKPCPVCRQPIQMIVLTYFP
# Gli-Sufu antag: blocks Gli-Sufu signaling in a luciferase reporter; Sufu-KO-LIGHT fibroblasts, Gli luciferase reporter luminescence; inhibition, % at 5 µM; actives 0.74% (n = 340,000); AID 588413;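 active = inhibition above about 55%, limit read from the data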;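 also: 0% = DMSO-treated cells and 100% = wells with medium but no cells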
# Jurkat NFkB inh: lowers PMA/ionomycin-induced NF-kB signal in Jurkat cells; PMA/ionomycin-induced NF-kB luciferase reporter, luminescence; inhibition, % at 4 µM; actives 0.53% (n = 330,000); in the data active = inhibition above about 50%
# 697 NFkB inh: lowers PMA/ionomycin-induced NF-kB signal in 697 B cells; inhibition, % at 4 µM; AID 435022; actives 0.33% (n = 330,000); 697 B-cell NF-kB luciferase reporter, 16 h; in the data active = inhibition above about 35%
# CSC inhib: cancer stem cell inhibition; cancer stem cell-like cells viability, luminescence; inhibition, % at 7.5 µM; actives 1.1% (n = 300,000); AID 2717; in the data active = inhibition above about 75%; tested in HMLE shEcad cells
# Jurkat NFkB conf: inhibitors of the PMA/ionomycin-induced NF-kB reporter in Jurkat cells, retest; shares compounds with Jurkat NFkB inh; actives 27% (n = 2,700); inhibition, % at 4 µM; AID 435020; Jurkat NF-kB luciferase, 16 h;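 active = inhibition reaching about 45% at 4 µM in either replicate, limit read from the data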;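 also: plate controls were PMA/ionomycin stimulated DMSO wells for no effect and unstimulated DMSO wells for full effect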
# The depositor's hits bear a star; . = no result shown. Compounds with a hit are over-represented: about 4.5% of the library has one in this group of screens.
SMILES,aSyn UTR inh,Mdm2-MdmX inh,Gli-Sufu antag,Jurkat NFkB inh,697 NFkB inh,CSC inhib,Jurkat NFkB conf
S=C(NCCc1ccccc1)NCc1cccs1,-74,-52,-25,-20,-50,-9,.
CCc1cc2c(=O)nc3n(c2s1)Cc1ccccc1/C3=C(/O)c1cccc([N+](=O)[O-])c1,-19,18,2,69*,-108,4,51*
CCOC(=O)C(Cc1ccc(O)cc1)NC(=O)CNC(=O)C1CCCN1C(=O)OC(C)(C)C (stereo not drawn),3,15,2,6,11,-10,.
Cc1cc(-n2c(C)cc(C(=O)COc3cccnc3[N+](=O)[O-])c2C)no1,.,34,0,-15,-16,.,.
CCOc1ccc(OCc2cccc(C(=O)N3CCOCC3)c2)cc1,102*,47,-146,53*,23,-2,30
O=C(Nc1ccncc1)C1CCCN(S(=O)(=O)c2cccc3cccnc23)C1 (stereo not drawn),27,33,-7,63*,-84,53,48
Cn1nc(C(=O)Nc2c(-c3ccccc3)nc3sccn23)c2ccccc2c1=O,-4,17,4,3,-17,16,.
COc1cc2c(cc1OC)C(COc1ccc([N+](=O)[O-])cc1)N(C(C)=O)CC2 (stereo not drawn),27,6,4,68*,-42,.,24
COc1cc(C)nc(NS(=O)(=O)c2ccc(C)cc2)n1,8,-18,8,-12,1,-7,.
CC(=O)Nc1ccc(NC(=O)c2cc([N+](=O)[O-])cc([N+](=O)[O-])c2)cc1,5,-11,3,-1,0,-11,.
COc1cc(/C=N/NS(=O)(=O)c2ccc(C)cc2)ccc1OCc1cccc(C(=O)O)c1,90*,49,-122,62*,23,.,13
CCCCCCC(=O)N/N=C(\C)Cc1ccccc1,8,10,-1,-1,17,-5,.
CN(CCc1ccccn1)C(=O)CCC1CCCN(C(=O)c2ccc3c(c2)OCCO3)C1 (stereo not drawn),-26,-36,-37,-3,7,-5,.
C[C@H]1CN([C@@H](C)CO)C(=O)Cc2cc(NC(=O)C3CC3)ccc2O[C@H]1CN(C)Cc1ccc(C(=O)O)cc1,.,-2,-7,10,0,.,.
CCn1cc(CN2CCCC(CNC(=O)COc3ccccc3OC)C2)c(C)n1 (stereo not drawn),7,5,2,-9,-3,-7,.
C/C(=C\c1ccc(C)o1)C(=O)c1c(C)cc(C)[nH]c1=O,8,14,-2,9,15,-1,.
O=C(Nc1ccccc1N1CCCCC1)c1ccc(-c2ccc(Cl)cc2)o1,99*,30,-6,54*,-38,.,12
Cc1nc2ccccc2c(=O)n1/N=C/c1c(O)ccc2ccccc12,50,31,7,0,20,2,.
CC(C)Nc1ccc(C(CC(N)=O)NC(=O)c2ccc(Br)cc2)cc1[N+](=O)[O-] (stereo not drawn),-9,24,-5,59*,-3,26,45
CN1C(=O)/C(=C/c2ccc(OCc3ccccc3F)cc2)N(C)C1=S,-56,-7,-4,-12,3,-6,.
CN(C)S(=O)(=O)c1ccc(Cl)c(NC(=O)CN2C(=O)NC3(CCc4ccccc43)C2=O)c1 (stereo not drawn),.,8,-1,4,25,1,.
Nc1sc2c(c1C(=O)NC1CC1)CCCC2,.,8,4,-5,7,-11,.
CC1(S(=O)(=O)O)CC(=O)c2ccccc2C1=O (stereo not drawn),8,25,14,-5,-34,-2,.
COc1cccc(NC(=O)c2cc(-c3ccncc3)nc3c(C)cc(C)cc23)c1,9,22,-1,4,-15,39,.
O=C(NCCNC(=O)c1ccc(Br)o1)c1cccnc1,6,22,-5,1,-5,-6,.
SMILES,aSyn UTR inh,Mdm2-MdmX inh,Gli-Sufu antag,Jurkat NFkB inh,697 NFkB inh,CSC inhib,Jurkat NFkB conf
Cc1nc(-c2ccc(NC(=O)c3ccccc3)cc2)cs1,-13,-179,-154,-195,-85,24,-125
COc1ccc(C2=CC(=O)C[C@H](c3ccc(OC)cc3)C2)cc1,.,-3,-43,-16,-7,1,.
Cc1cccc(C)c1NC(=O)COC(=O)COc1ccc2c(C)cc(=O)oc2c1,7,-17,-9,26,-51,-4,.
Cc1ccc(Nc2c(-c3ccccc3)nc3cnccn23)cc1,18,-9,-3,-2,-12,3,.
CC(=O)CCC(=O)N1CCCC(N2CCN(c3cccc(Cl)c3)CC2)C1 (stereo not drawn),-11,6,7,-3,-17,5,.
O=C1Nc2ccccc2/C1=C/c1ccccc1F,-23,17,-13,-6,-6,19,.
O=C(N/C=C/c1ccccc1)c1ccccc1,-135,-164,.,-176,-196,-1,15
O=C(COc1ccc2c(-c3ccccc3)cc(=O)oc2c1)NCc1ccccn1,23,25,-11,-11,24,-5,.
CCOc1ccc(C2(C)CC(=O)N(C)C2=O)cc1 (stereo not drawn),-3,6,4,3,3,-14,.
COc1cc(NC(=O)CCc2nnc3ccc(N4CCN(C)CC4)nn23)cc(OC)c1,10,14,-15,-12,-58,4,.
O=C(CSc1nc(=O)n(CCCN2CCOCC2)c2c1CCCC2)Nc1ccc(Cl)cc1,1,15,19,8,2,-17,.
O=C(Nc1ncc(Cc2ccccc2)s1)C1COc2ccccc2O1 (stereo not drawn),-190,-200,-87,-115,-163,-6,.
COc1ccc(OC)c(CCNC(=O)C(C)n2nc(C)c3c(C)n(-c4ccccc4)nc3c2=O)c1 (stereo not drawn),-12,6,10,3,1,-3,.
COCCCN=C1NN=C(c2cc(C)n(-c3ccccc3)c2C)CS1,-25,13,11,-5,19,-6,.
CN(C)Cc1ccccc1C(O)(c1ccccc1)c1ccccc1,4,14,13,-7,-15,5,.
O=[N+]([O-])c1cc(Cl)ccc1Oc1ccc(-c2nnco2)cc1,-1,14,-10,-10,17,-5,.
Cc1nc2ccc(S(=O)(=O)c3ccc4nc(C)[nH]c4c3)cc2[nH]1,4,0,-3,2,-12,0,.
Cc1cc(C)nc(NCCC(=O)O)n1,-13,6,-1,-2,14,-14,.
C/C(=N\NC(=O)c1c([N+](=O)[O-])c(C)nn1C)c1ccc(NC(=O)C2CCCC2)cc1,81*,48,40,53*,9,-6,50*
CC(C)C[C@@H](CN)NC(=O)c1nc[nH]c1C(=O)N[C@@H](C)C(=O)CNC[C@H](C)NC(=O)c1nc[nH]c1C(=O)N[C@@H](CC(C)C)C(=O)O,.,.,-1,.,.,.,.
O=C1CCC(=O)N1c1ccc(-c2nc3ccccc3s2)cc1,-120,-4,-42,-33,-187,13,.
N#C/C(=C\c1ccc(-c2cccc([N+](=O)[O-])c2)o1)C(=O)Nc1nc(-c2cccs2)cs1,-7,-8,10,11,5,5,.
CCN1CCN(c2oc(/C=C/c3ccccc3)nc2C#N)CC1,-30,2,14,-32,-28,-4,.
CC[C@]1(C(=O)OC)[C@H]2C(=O)N(Cc3ccccc3)C(=O)[C@H]2[C@H]2CN=C(SCc3ccc(C(=O)OC)cc3)N21,.,36,3,.,-3,.,.
